“And” between values parts separate entries of the source, which are not always exact repeats. Equal values may be shown once. Results filed as inconclusive are left out. A call without a number means that no potency is given here. Where a structure was tested more than once in an assay, its records may differ in their call. The source made the active and inactive calls. Unless noted, calls follow the shape of the dose curve; as a rule, active = well fitted curve in the direction sought with a large enough effect in the repeat runs; inconclusive = weak or mixed curves; inactive = no such curve, though single readings can be large; an effect the other way counts as inactive or inconclusive.
Columns and labels:
[1] = qHTS assay to identify small molecule antagonists of the sonic hedgehog signaling (Shh) pathway (AID 1259369; calls by dose curve; also: nearly all actives have a fitted effect of over 45% in size; also: potency is read from the fitted curve at half-maximal effect)
Summary of the method: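 NIH/3T3-derived 3T3Gli1-Luc cells with stably integrated Gli1-Luc reporter were preincubated 4hr at 37 C, then given compounds in DMSO plus Shh conditioned medium and incubated 24hr. Firefly luciferase luminescence read after 30min reagent at room temperature.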

[2] = qHTS assay to identify small molecule agonists of the androgen receptor (AR) signaling pathway in the presence of an antagonist - cell viability counter screen (AID 1259379); also: nearly all actives have a fitted effect of over 25% in size; also: potency is read from the fitted curve at half-maximal effect
Summary of the method: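 MDA-kb2 human breast carcinoma cells (stable MMTV-luciferase, AR/GR responsive) were seeded 3,000 cells/well, pre-incubated 5 hr at 37C without CO2, then given 3.0uM nilutamide and compounds at 15 concentrations for 16 hr. Viability was read by CellTiter-Fluor fluorescence.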

[3] = qHTS assay to identify small molecule agonists of the estrogen receptor beta (ER-beta) signaling pathway - cell viability counter screen (AID 1259380); also: nearly all actives have a fitted effect of over 30% in size; also: potency is read from the fitted curve at half-maximal effect
Summary of the method: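 ER-beta-UAS-bla HEK293T cells in medium with 2% charcoal-stripped FBS were preincubated 6 hr at 37C, dosed with compound in DMSO for 16 hr, then after the bla read, CellTiter-Glo was added for 30 min at room temperature; luminescence recorded.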

[4] = qHTS assay to identify small molecule antagonists of the estrogen receptor beta (ER-beta) signaling pathway - cell viability counter screen (AID 1259382); also: nearly all actives have a fitted effect of over 55% in size; also: potency is read from the fitted curve at half-maximal effect
Summary of the method: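 ER-beta-UAS-bla HEK293T cells (2,000/well, 2% charcoal-stripped FBS) were pre-incubated 6 hr at 37C, then given compound plus 1nM final 17-beta-estradiol for 16 hr. Viability was read in the same wells by CellTiter-Glo luminescence after 30 min at room temperature.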

[5] = target: Estrogen receptor (Homo sapiens) (UniProt P03372); assay: qHTS assay to identify small molecule agonists of the estrogen receptor alpha (ER-alpha) signaling pathway in the presence of an antagonist (AID 1259383; calls by dose curve; also: nearly all actives have a fitted effect of over 15% in size; also: potency is read from the fitted curve at half-maximal effect)
Summary of the method: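 VM7Luc4E2 cells (endogenous full-length ER-alpha, 4×ERE-luciferase) were precultured 5 days in phenol red-free medium with 10% charcoal-stripped FBS, given 10.0nM ICI-182,780 (final), then treated with compounds at 15 concentrations for 22hr at 37C; luminescence read with ONE-Glo.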

[6] = qHTS assay to identify small molecule agonists or antagonists of the thyroid stimulating hormone receptor (TSHR) signaling pathway - wild type cell line counter screen (AID 1259384; calls by dose curve)
Summary of the method: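 Counter screen in untransfected Hek293: compounds (15-point titration, triplicate) plus phosphodiesterase inhibitor Ro20-1724 added after 18 h plating; 30 min RT. Intracellular cAMP via competitive d2/cryptate immunoassay, 1 h incubation.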

[7] = target: Thyrotropin receptor (Homo sapiens) (UniProt P16473); assay: qHTS assay to identify small molecule antagonists of the thyroid stimulating hormone receptor (TSHR) signaling pathway (AID 1259385; calls by dose curve; also: nearly all actives have a fitted effect of over 20% in size; also: potency is read from the fitted curve at half-maximal effect)
Summary of the method: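 Antagonist mode: compound-treated TSHR-expressing HEK293 cells were stimulated with 1.5 ng/mL TSH (final) in presence of Ro20-1724 for 30 min at RT. HTRF cAMP detection after 1 h; each compound tested at 15 concentrations, triplicate.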

Chain of Estrogen receptor (Homo sapiens) (P03372 whole entry, looked up): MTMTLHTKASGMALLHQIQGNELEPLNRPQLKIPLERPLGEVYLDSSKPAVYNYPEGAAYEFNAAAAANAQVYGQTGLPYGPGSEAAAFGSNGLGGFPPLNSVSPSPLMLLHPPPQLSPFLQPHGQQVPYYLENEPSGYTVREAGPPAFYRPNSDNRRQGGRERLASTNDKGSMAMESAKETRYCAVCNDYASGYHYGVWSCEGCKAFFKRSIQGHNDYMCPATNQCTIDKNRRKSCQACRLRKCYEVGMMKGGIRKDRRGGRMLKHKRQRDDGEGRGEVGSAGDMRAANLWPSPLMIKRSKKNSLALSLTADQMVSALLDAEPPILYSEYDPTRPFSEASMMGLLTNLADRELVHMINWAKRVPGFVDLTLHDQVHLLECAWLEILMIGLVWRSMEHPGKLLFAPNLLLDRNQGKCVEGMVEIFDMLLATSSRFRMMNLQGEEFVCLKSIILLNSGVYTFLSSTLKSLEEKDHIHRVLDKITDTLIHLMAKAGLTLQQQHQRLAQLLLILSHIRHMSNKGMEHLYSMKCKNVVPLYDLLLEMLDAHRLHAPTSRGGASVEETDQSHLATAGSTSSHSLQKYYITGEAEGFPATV
Chain of Thyrotropin receptor (Homo sapiens) (P16473 whole entry, looked up): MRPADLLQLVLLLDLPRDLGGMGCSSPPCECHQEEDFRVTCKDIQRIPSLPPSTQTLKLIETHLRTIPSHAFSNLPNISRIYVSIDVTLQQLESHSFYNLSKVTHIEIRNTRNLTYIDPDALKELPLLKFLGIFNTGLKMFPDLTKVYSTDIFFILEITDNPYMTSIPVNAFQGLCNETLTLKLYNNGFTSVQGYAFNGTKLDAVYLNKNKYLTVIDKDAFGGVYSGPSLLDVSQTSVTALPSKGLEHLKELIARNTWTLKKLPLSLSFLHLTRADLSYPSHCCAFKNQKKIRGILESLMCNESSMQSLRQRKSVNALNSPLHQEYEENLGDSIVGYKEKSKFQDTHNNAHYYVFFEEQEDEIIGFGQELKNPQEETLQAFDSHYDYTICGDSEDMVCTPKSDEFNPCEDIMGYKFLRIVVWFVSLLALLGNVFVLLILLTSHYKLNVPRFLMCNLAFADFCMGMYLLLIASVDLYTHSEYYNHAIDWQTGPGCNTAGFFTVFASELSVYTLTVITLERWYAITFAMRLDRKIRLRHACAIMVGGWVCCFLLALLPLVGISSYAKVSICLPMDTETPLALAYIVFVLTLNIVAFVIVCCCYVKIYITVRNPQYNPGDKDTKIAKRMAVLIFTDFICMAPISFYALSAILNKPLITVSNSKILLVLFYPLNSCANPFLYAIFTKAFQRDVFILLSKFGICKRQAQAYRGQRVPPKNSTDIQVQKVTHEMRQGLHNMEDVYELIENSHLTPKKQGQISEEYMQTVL

Structure (SMILES) | Potency [1] | Potency [2] | Potency [3] | Potency [4] | Potency [5] | Potency [6] | Potency [7]
Oc1ccccc1-c1ccccc1 | inactive and 62.6 µM (active) | inactive | inactive | inactive | inactive |  | 
O=C(O)C(Cl)Cl | inactive | inactive | inactive | inactive | inactive | inactive | inactive
Cc1cc(Cl)ccc1N | inactive | inactive | inactive | inactive |  | inactive | inactive
Nc1ccc(Cl)cc1 | inactive | inactive | inactive | inactive | inactive | inactive | inactive
CC[N+](CC)(CC)CC | inactive | inactive | inactive | inactive |  | inactive | inactive
CCCCCCCCn1cc[n+](C)c1 | 215 nM (active) and 174 nM (active) | 4.85 µM (active) [middle of 4 runs] |  | inactive |  | inactive | inactive
CC(=O)O | inactive | inactive | inactive | inactive |  |  | 
CCCCCCCCCCCCCC[P+](CCCCCC)(CCCCCC)CCCCCC | 1.09 µM (active) and 1.1 µM (active) and 769 nM (active) | 9.73 µM (active) and 24.5 µM (active) and 2.43 µM (active) | 12.2 µM (active) and 27.5 µM (active) | 13.7 µM (active) and 27.5 µM (active) and inactive | inactive | inactive | 68.9 µM (active) and 69.1 µM (active) and inactive
Cc1cc(-c2ccc(N)c(C)c2)ccc1N | 8.73 µM (active) | inactive |  | inactive | 2.14 µM (active) and inactive |  | 
CCCC[n+]1ccccc1 | inactive | inactive | inactive | inactive |  | inactive | inactive
COP(=O)(OC)C(O)C(Cl)(Cl)Cl (stereo not given) | inactive | inactive | inactive | inactive |  | inactive | inactive
CCCn1cc[n+](C)c1 | inactive | inactive | inactive | inactive |  | inactive | inactive
CCCCCCCCCCCCCCCCn1cc[n+](C)c1 |  |  |  | inactive and 61.7 µM (active) and 30.7 µM (active) |  | inactive | inactive
CCCC[N+]1(C)CCCCC1 | inactive | inactive | inactive | inactive |  | inactive | inactive
CCC[N+]1(C)CCCCC1 | inactive | inactive | inactive | inactive |  | inactive | inactive
CN(C)[C@@H]1C(=O)C(C(N)=O)=C(O)[C@@]2(O)C(=O)C3=C(O)c4c(O)cccc4[C@@](C)(O)[C@H]3[C@H](O)[C@@H]12 | inactive | inactive | inactive | inactive |  | inactive | inactive

Source: PubChem BioAssay (Tox21)
